The values below come from PubChem BioAssay AID686978 (National Center for Advancing Translational Sciences (NCATS), 2013).

The structures appear in SMILES notation. The whole screen tested about 420,000 compounds, of which about 64,000 (15%) were called active. Not shown: some 27% with an inconclusive outcome. The call rests on the fitted dose curve; in most records, active means well fitted inhibition curve with a large enough effect; inconclusive means small, poorly fitted or top-dose-only effect; inactive means flat fitted curve, though single readings scatter. Not all results are given here.
On the % scale 0 is the no-effect control and ±100 the full control effect; potency means the concentration at half of the fitted maximal effect.

The nature of this test: qHTS for Inhibitors of human tyrosyl-DNA phosphodiesterase 1 (TDP1): qHTS in cells in absence of CPT. Further: nearly all actives have a fitted effect of over 55% in size. The note with it: DT40 Tdp1-/- hTDP1 cells, no CPT, ATP luminescence, 48 h; activity change, negative = growth inhibition: at 46.2 µM (top of the series). The source says:
Human tyrosyl-DNA phosphodiesterase 1 (TDP1) is a novel repair gene, and we propose to use it as a new target for anticancer drug development. TDP1 is not an essential protein, but under treatment with topoisomerase I poison (camptothecin: CPT), TDP1 works as a critical factor for cell survival. To directly identify novel TDP1 inhibitors active in a cellular environment, we have knocked-out the Tdp1 gene in chicken DT40 cells (Tdp1-/-) and generated a complemented counterpart cells that contains a stable transfection of the human TDP1 gene (Tdp1-/-;hTDP1 cells). For the primary screen, Tdp1-/-;hTDP1 cells will be exposed to small molecules in the presence or absence of CPT, and their growth kinetics will be evaluated after 48 hours by measuring ATP activity. […] The hit compounds will then be evaluated in the presence or absence of CPT using Tdp1-/- cells. […] In tertiary assays, biochemical gel-based assays will be used to assess whether the hit compounds specifically target TDP1.
To this end, we have screened this cell line against the MLSMR in two primary screens. In one screen we add CPT and in the other we screen in the absence of CPT; this AID represents the screen where CPT was absent.
NIH Chemical Genomics Center [NCGC]
NIH Molecular Libraries Probe Centers Network [MLPCN]
Assay Submitter (PI): Yves Pommier, NCI
DT40-hTDP1 cells without 20 nM Camptothecin (add 20 microL of DMSO in 1 L of cell culture medium) were dispensed at 400 cells/5microL/well in tissue culture treated 1536-well white wall/solid bottom assay plates (Greiner Bio-One North America, NC, U.S.A.) using a Multidrop Combi 8 channel dispenser (Thermo Fisher, Waltham, MA, USA). 23 nL compounds and controls were transferred using the pin tool (Kalypsys, San Diego, CA, USA) to the assay plates. The assay plates were then incubated at 37 masculineC for a minimum 48 hr. Three microL of Cell Titer Glo solution was added to the plates and incubated at RT in dark for 30 min. Luminescence was read using ViewLux (Perkin Elmer) with 1 sec exposure slow speed, high gain and 2x binning.
For orientation: In qHTS, concentration-response curves come from the screen itself.
Turning to `O=C(Cn1c(=O)n(Cc2ccco2)c(=O)c2ccccc21)NCC1CCCO1` (configuration not stated), the “activity change, negative = growth inhibition” value was -7.48% (inactive). Same read-out and setting: the value for `COc1ccc(NC(=O)CNC(=O)Cc2ccccc2)cc1OC` was -1.15% (inactive). Consider `Cc1ccc(S(=O)(=O)C2(S(=O)(=O)c3ccc(C)cc3)CCCC2)cc1`, for which the Potency is 6.51 µM (active). On to `Cc1cc(-c2n[nH]c(=S)n2/N=C/C(Br)=C/c2ccccc2)n[nH]1`, for which the Potency was 2.06 µM (active).

On to `CCCSc1nsc(N)n1`, for which the “activity change, negative = growth inhibition” value was -9.3% (inactive).

In the case of `Cc1cc(C)c2cc(C#N)c(N3CCNCC3)nc2c1`, the Potency was 18.4 µM (active). Consider `CCOc1ccc(CN2CCN(Cc3c[nH]c4ccccc34)CC2)cc1`, for which the Potency was 5.8 µM (active). Take `CN1C(=O)CN2CCc3ccccc3C2c2cc(Cl)ccc21` (configuration not stated): the “activity change, negative = growth inhibition” value is 0.961% (inactive). The same measure, in the same setting: next, `CC(=O)N1CCc2ccc(N)cc21`: -7.03% (inactive); `O=C(CNC(=O)c1ccc2ccccc2c1)Nc1ncccc1O`: 14.5% (inactive). On the same count and under the same terms, the value for `CCOC(=O)NC(=O)C(=CNc1cccc(OC)c1)C(=O)NC(=O)OCC` was -8.39% (inactive); that for `Cn1c2c(c(=O)n(C)c1=O)[C@@H]1c3c(ccc4ccccc34)OC[C@@H]1CO2` was 10.5% (inactive); that for `COC(=O)c1ccc2c(c1)S(=O)(=O)NC(=NCCCN1CCOCC1)S2` was -1.67% (inactive). `CCOC(=O)[C@]12CCCC=C1N(CCC1=CCCCC1)C(=O)[C@H](CC(=O)NCCCOC)C2`: the Potency is 20.6 µM (active). With `COc1ccc(S(=O)(=O)NCC2CCCN(C(=O)c3occc3C)C2)cc1` (configuration not stated), the “activity change, negative = growth inhibition” value was 4.89% (inactive). Still for that read-out and setting: next, `COc1ccc(C(C#N)Nc2ccc(C)cc2)cc1` (configuration not stated): -13.7% (inactive). Still for that read-out and setting: the value for `COc1ccccc1/C=N/Nc1nc(C)c(C(C)=O)s1` was -11.1% (inactive).

Consider `COc1ccc2[nH]c3c(c2c1)CCN1C(=O)C(CC(=O)NCc2cccc(C(F)(F)F)c2)C[C@H](C(=O)N2CCOCC2)[C@@]31C` (some centres not stated), for which the “activity change, negative = growth inhibition” value is -25.2% (inactive). Still for that read-out and setting: the value for `Cc1ccc(NS(=O)(=O)c2ccc(C(C)(C)C)cc2)cn1` was 3.16% (inactive).

As to `O=P(O)(CP(=O)(c1ccccc1)c1ccccc1)c1ccccc1`, the “activity change, negative = growth inhibition” value is 5.73% (inactive).

`COCCNC(=S)N1CCC(NC(=O)C23CC4CC(CC(C4)C2)C3)CC1`: the “activity change, negative = growth inhibition” value is -11.4% (inactive). On the same count and under the same terms, the value for `O=C(C1CCN(C2CCN(Cc3ccc4cc(F)ccc4n3)CC2)CC1)N1CCCC1` was -18.6% (inactive). For `O=C(Nc1nn(Cc2ccccc2F)cc1Br)c1cccs1`, the “activity change, negative = growth inhibition” value is -22.2% (inactive). Take `CC(C)(C)c1ccc(C(=O)NNC(=O)Cc2ccccc2)cc1`: the “activity change, negative = growth inhibition” value is -23.1% (inactive). Still for that read-out and setting: the value for `Cc1cc(NC(=O)c2cccc(N3C(=O)CCC3=O)c2)no1` was -17.9% (inactive). On to `CC[n+]1c(C)n(-c2ccccc2)c2ccc(NC(C)=O)cc21`, for which the Potency is 2.59 µM (active). As to `O=C(NCCc1ccccc1)c1ccc(NC2=NC3CS(=O)(=O)CC3S2)cc1` (configuration not stated), the “activity change, negative = growth inhibition” value is -3.78% (inactive).

For `COc1ccccc1C(=O)NCc1nnc(SC(C)C(=O)Nc2nccs2)n1C` (configuration not stated), the “activity change, negative = growth inhibition” value was 21.3% (inactive). On the same count and under the same terms, the value for `Cc1c(C(=O)NCc2ccccc2)cnn1-c1ccccc1` was -3.89% (inactive); that for `Cc1nc2nc(C)c(CCC(=O)N3CCN(c4ccccc4)CC3)c(C)n2n1` was 2.82% (inactive). For the compound `CCOc1ccc(NS(=O)(=O)c2ccc(N)cc2)nn1`, the “activity change, negative = growth inhibition” value is -12.4% (inactive).

Take `CC(=O)N1CSCC1C(=O)O` (configuration not stated): the “activity change, negative = growth inhibition” value was 2.18% (inactive). On the same count and under the same terms, the value for `Cc1nnc(SCC(=O)NCCOc2ccc(Cl)cc2)n1-c1ccccc1` was -22.3% (inactive). With `CCc1ccc([C@@H]2CC(=O)[C@@H]3CN(S(=O)(=O)c4ccc(C)cc4)[C@H](c4ccc(Cl)cc4)C[C@@H]3N2S(=O)(=O)c2ccc(C)cc2)cc1`, the “activity change, negative = growth inhibition” value is 8.29% (inactive).

In the case of `Cc1ccc(NC(=O)c2cc3ccccc3o2)cc1`, the “activity change, negative = growth inhibition” value was -19.7% (inactive). Take `COc1ccc(S(=O)(=O)N2CCN(CC(=O)N3CCNC3=O)CC2)cc1OC`: the “activity change, negative = growth inhibition” value is -5.83% (inactive).

Consider `CCCCCCCC/C=C\CCCCCCCC(=O)OC[C@H](CO)OC(C)=O`, for which the activity change, negative = growth inhibition is -8.7% [at 4.12 µM] (inactive).

On to `CN(C)S(=O)(=O)c1ccc(NC(=O)COC(=O)c2n[nH]c3ccccc23)cc1`, for which the Potency is 13 µM (active). `O=C(NC1CCCC1)C(=O)c1c[nH]c2ccccc12`: the “activity change, negative = growth inhibition” value is 2.79% (inactive).

For `CCCOc1ccc(C(=O)CCC(=O)OC(C)C(=O)Nc2ccc(NC(C)=O)cc2)cc1` (configuration not stated), the “activity change, negative = growth inhibition” value was -9.79% (inactive). On the same count and under the same terms, next, `CC1CC(C)CN(CC(=O)Nc2ccc(S(N)(=O)=O)cc2)C1` (configuration not stated): -2.41% (inactive).

For the compound `CC1(C)Oc2ccc3ccc(=O)oc3c2/C(=C/NCCO)C1=O`, the “activity change, negative = growth inhibition” value is -13.1% (inactive). On the same count and under the same terms, next, `Cc1cc[n+](-c2[nH]c(=O)sc2/C=N/NC(=O)c2ccccc2[O-])cc1C`: 7.5% (inactive); `CCOC(=O)c1ccc(N2C(=O)CC(Sc3nc(O)c(CC)c(=O)[nH]3)C2=O)cc1` (configuration not stated): 3.43% (inactive). As for `COc1cccc(NC(=O)CSc2nnc(-c3cccnc3)o2)c1`, the “activity change, negative = growth inhibition” value is -0.853% (inactive). Still for that read-out and setting: next, `COc1cc(C(=S)N2CCOCC2)cc(OC)c1OC(=O)c1cc([N+](=O)[O-])cc([N+](=O)[O-])c1`: -7.83% (inactive).

For `CC(C)=C1SC(N2CCN(c3cccc(C)c3)CC2)=NC1=O`, the Potency was 20.6 µM (active). Regarding `O=C(Nc1ccccc1-c1nnn(CC(=O)N2CCN(c3ccccc3)CC2)n1)c1cccs1`, the Potency is 23.1 µM (active). In the case of `Cc1cc(Br)cn2c(Cc3cccc(F)c3)c(-c3cccc(Br)c3)nc12`, the Potency was 23.1 µM (active). In the case of `C=C(C)COc1ccc(-c2n[nH]c(C)c2-c2ccccc2)c(O)c1`, the Potency was 16.4 µM (active). Regarding `O=C1c2ccccc2S(=O)(=O)c2cc(N3CCN(c4ccccn4)CC3)ccc21`, the “activity change, negative = growth inhibition” value is -5.63% (inactive). Still for that read-out and setting: next, `Cc1ccccc1C(=O)N1CCC(C(=O)Oc2ccc(C#N)cc2)CC1`: 3.44% (inactive).
